Test results: PubChem BioAssay (NCATS)
Values joined by “and” are separate entries in the source; they are usually repeats but may differ in a detail not shown here. Equal entries are not always repeated. Values without a mark were called inactive. Records with an inconclusive call do not appear. Active and inactive are the calls of the source. Unless noted, calls follow the shape of the dose curve; as a rule, active = well fitted curve in the direction sought with a large enough effect; inconclusive = small, poorly fitted or top-dose-only effect, or another doubt; inactive = no such curve, though single readings can be large; an effect the other way counts as inactive or inconclusive.

What was measured:
[1] = Cell Viability - LYMP2-003 (AID 965);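 also: potency is read from the fitted curve at half-maximal effect; cells exposed to compounds for 24 h before reading; nearly all actives have a fitted effect of over 50% in size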
Procedure, shortened: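 Acute cytotoxicity is scored as a concentration-dependent drop in intracellular ATP, measured by luciferase luminescence in human lymphoblastoid cells treated for 24 hours at 37 C. AC50 values derive from Hill-equation modelling.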

[2] = Cell Viability - LYMP2-004 (AID 966); also: potency is read from the fitted curve at half-maximal effect; nearly all actives have a fitted effect of over 65% in size
Procedure, shortened: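 Viable-cell number estimated from ATP luminescence (CellTiter-Glo) in 2500 human lymphoblastoid cells/well after 24 hr at 37 C with compound. AC50 fitted to the standard Hill equation.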

[3] = Cell Viability - LYMP2-011 (AID 969); also: potency is read from the fitted curve at half-maximal effect; nearly all actives have a fitted effect of over 60% in size
Procedure, shortened: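 Cells seeded at 2500 per well rest 5 hr before compound addition, then incubate 24 hr at 37 C. CellTiter-Glo reagent is added for 30 min at room temperature before luminescence detection.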

[4] = Cell Viability - LYMP2-013 (AID 970); also: potency is read from the fitted curve at half-maximal effect; nearly all actives have a fitted effect of over 55% in size
Procedure, shortened: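 In complete culture medium, human lymphoblastoid cells were dosed for 24 hr at 37 C, with tetraoctylammonium bromide (6.4pM to 92 uM) as positive control. Viability reflects luciferase-based ATP signal; AC50 derived from concentration-response curves.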

[5] = Cell Viability - LYMP2-015 (AID 971); also: potency is read from the fitted curve at half-maximal effect; nearly all actives have a fitted effect of over 55% in size
Procedure, shortened: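 AC50 values reflect Hill-model fits of ATP-based luminescence (CellTiter-Glo) from a human lymphoblastoid line, 2500 cells/well, treated 24 hr at 37 C.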

[6] = Cell Viability - LYMP2-017 (AID 972); also: potency is read from the fitted curve at half-maximal effect; nearly all actives have a fitted effect of over 55% in size
Procedure, shortened: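 In this qHTS format, lymphoblastoid cells in complete medium receive test compound for a day at 37 C before ATP content is quantified by luciferase luminescence. Reported AC50 figures come from standard Hill-equation curve fitting.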

[7] = Cell Viability - LYMP2-019 (AID 973); also: potency is read from the fitted curve at half-maximal effect; nearly all actives have a fitted effect of over 55% in size
Procedure, shortened: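 AC50 values come from Hill-equation modelling of qHTS concentration-response curves, where viability is measured as luciferase-based ATP luminescence in the lymphoblastoid line after 24 hr compound exposure in complete culture medium.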

[8] = Cell Viability - LYMP2-021 (AID 974)
Procedure, shortened: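 In qHTS format, compounds are tested against 2500 lymphoblastoid cells per well for 24 h; viable cell number is inferred from ATP-driven luciferase light, and Hill-equation fitting yields AC50 values.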

[9] = Cell Viability - LYMP2-023 (AID 975)
Procedure, shortened: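 In this qHTS, ATP-based luciferase luminescence (CellTiter-Glo) is quantified in human lymphoblastoid cells after 24 hr compound treatment at 37 C; tetraoctylammonium bromide serves as positive control. Concentration-response curves are Hill-fitted to give AC50.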

[10] = Cell Viability - LYMP2-025 (AID 976); also: potency is read from the fitted curve at half-maximal effect
Procedure, shortened: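 Luminescent ATP readout after 24 hr treatment of a human lymphoblastoid line (LYMP2-025, 2500 cells/well, 37 C). Reagent developed 30 min at room temperature; AC50 fitted with the Hill equation.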

[11] = Cell Viability - LYMP2-002 (AID 977);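 also: potency is read from the fitted curve at half-maximal effect; compound exposure lasted 24 h at 37 °C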
Procedure, shortened: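 Human lymphoblastoid cells (2500/well) in complete medium were preincubated 5 hr at 37 C, then exposed to compounds for 24 hr at 37 C. Intracellular ATP was read by CellTiter-Glo luminescence; AC50 came from Hill-equation concentration-response fits.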

[12] = Cell Viability - LYMP2-007 (AID 979);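 also: potency is read from the fitted curve at half-maximal effect; cells exposed to compound for 24 h before reading; nearly all actives have a fitted effect of over 60% in size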
Procedure, shortened: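 Measured via luciferase-based ATP quantitation: lymphoblastoid cells, 24 hr compound exposure at 37 C, AC50 from Hill fits.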

[13] = Cell Viability - LYMP2-008 (AID 980); also: potency is read from the fitted curve at half-maximal effect; nearly all actives have a fitted effect of over 60% in size
Procedure, shortened: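 Measured: ATP-dependent luminescence, proportional to viable cell number, in human lymphoblastoid cells treated 24 hr with compound in complete culture medium. Values are AC50s from Hill-equation modelling of qHTS titrations.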

[14] = Cell Viability - LYMP2-010 (AID 981)
Procedure, shortened: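 This 24 hr viability screen uses LYMP2-010 lymphoblastoid cells, quantifies ATP via luciferase luminescence, and derives AC50 from Hill fits of qHTS concentration-response data.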

[15] = Cell Viability - LYMP2-014 (AID 983); also: potency is read from the fitted curve at half-maximal effect; nearly all actives have a fitted effect of over 50% in size
Procedure, shortened: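 Quantitative HTS in lymphoblastoid cells: 24 hr compound exposure, then CellTiter-Glo ATP luminescence. Positive control was tetraoctylammonium bromide, 6.4pM to 92 uM.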

[16] = Cell Viability - LYMP2-016 (AID 984)
Procedure, shortened: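 Acute toxicity in a Coriell human lymphoblastoid line is scored as loss of intracellular ATP over 24 h of treatment in complete medium. CellTiter-Glo signal is fitted across concentrations with the Hill equation to give AC50.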

[17] = Cell Viability - LYMP2-018 (AID 985); also: potency is read from the fitted curve at half-maximal effect; nearly all actives have a fitted effect of over 50% in size
Procedure, shortened: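 In this qHTS viability assay, cells are treated for 24 hr and cellular ATP is quantified by luciferase-based luminescence, with tetraoctylammonium bromide as positive control.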

[18] = Cell Viability - LYMP2-020 (AID 986)
Procedure, shortened: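 Cells at 2500 per well receive a 24 hr compound exposure at 37 C. Viability is measured as ATP-dependent luciferase luminescence, with AC50 modeled from qHTS concentration-response curves.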

[19] = Cell Viability - LYMP2-022 (AID 987)
Procedure, shortened: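 In this qHTS cytotoxicity screen, compound titrations were incubated 24 hr at 37 C with human lymphoblastoid cells in complete medium. Luciferase-based ATP luminescence provided the viability signal.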

[20] = Cell Viability - LYMP2-024 (AID 988); also: potency is read from the fitted curve at half-maximal effect; nearly all actives have a fitted effect of over 60% in size
Procedure, shortened: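 Cells at 2500 per well received compound for 24 hr after a 5 hr settling period. Viability was scored by CellTiter-Glo luminescence, with AC50 from Hill fits.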

[21] = Cell Viability - LYMP2-026 (AID 989); also: potency is read from the fitted curve at half-maximal effect; nearly all actives have a fitted effect of over 50% in size
Procedure, shortened: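 Acute toxicity screen in complete culture medium, with 24 hr compound exposure at 37 C. Viability read as cellular ATP via luciferase reaction, with tetraoctylammonium bromide (6.4pM to 92 uM) as positive control.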

[22] = Cell Viability - LYMP1-002 - Assay at 24 hr (AID 993); also: potency is read from the fitted curve at half-maximal effect
Procedure, shortened: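 Viability was judged from intracellular ATP using a luciferase read-out, following a 24-hour compound incubation at 37 C of lymphoblastoid cells seeded at 2500 per well. Concentration-response data were fitted to the Hill equation for AC50.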

[23] = Cell Viability - LYMP1-002 - Assay at 40 hr (AID 994)
Procedure, shortened: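 Concentration-dependent ATP loss after 40 hr treatment at 37 C defined toxicity; AC50 values were obtained by fitting the standard Hill equation.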

[24] = biological target: Glucocorticoid receptor (Homo sapiens) (UniProt P04150); assay: qHTS assay for small molecule agonists of glucocorticoid receptor signaling (AID 588532; active = well fitted curve in the direction sought with a large enough effect in the signal ratio, with a control signal flat; the % refers to the signal ratio;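 also: 100% = dexamethasone at 0.1 µM and 0% = DMSO only wells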); conditions: HeLa MMTV-bla, beta-lactamase ratio, agonist, 18 h; active compounds read high; percent of dexamethasone control, DMSO zero
Procedure, shortened: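 Quantitative HTS using CellSensor MMTV-bla HeLa cells in charcoal/dextran-treated serum; compounds tested up to 92 uM. After 18 h at 37 C, CCF4 dye reported reporter induction.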

[25] = biological target: Glucocorticoid receptor (Homo sapiens) (UniProt P04150); assay: qHTS assay for small molecule antagonists of glucocorticoid receptor signaling (AID 588533; active = well fitted inhibition curve with a large enough effect in the signal ratio, with a control signal flat, not every such curve was filed as active; the % refers to the signal ratio;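 also: cells stimulated with 2 nM dexamethasone as agonist; potency is read from the fitted curve at half-maximal effect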)
Procedure, shortened: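 Antagonist-mode qHTS: compound titrations added to GRE-bla HeLa cells, then dexamethasone 2 nM final; 18 h, 37 C. CCF4 FRET fluorescence normalized to dexamethasone and DMSO; IC50 from Hill fit.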

[26] = biological target: Vitamin D3 receptor (Homo sapiens) (UniProt P11473); assay: qHTS assay for small molecule antagonists of vitamin D receptor signaling (AID 588541; calls by dose curve; also: potency is read from the fitted curve at half-maximal effect)
Procedure, shortened: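 Antagonist-mode beta-lactamase reporter assay: HEK293T VDR-UAS-bla cells were exposed to titrated compound alongside 1-alpha,25-dihydroxyvitamin D3 at 3 nM final for 16 h. Values were normalized to the 50 nM agonist control and DMSO basal, with IC50 and efficacy from Hill equation fits.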

[27] = qHTS assay for small molecule activators of the nuclear factor-kappa B (NF-kB) signaling pathway (AID 651749; active = well fitted activation curve with a large enough effect in the signal ratio; the % refers to the signal ratio; also: series mostly up to about 77 µM; % of control where 0% means no effect); conditions: NF-kB-bla ME-180 cells, beta-lactamase FRET ratio, 16 h; active compounds read high
Procedure, shortened: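 FRET-based beta-lactamase detection in ME-180 cells reports NF-kB response-element-driven transcription following overnight (16 hr) compound treatment.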

[28] = qHTS assay for small molecule disruptors of the mitochondrial membrane potential - 1 hr assay (AID 651754; calls by dose curve; also: % is scaled to controls: 0 for no effect and ±100 for the full control effect; nearly all actives have a fitted effect of over 35% in size)
Procedure, shortened: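 In this qHTS format, a 1 hr compound treatment of HepG2 cells precedes Mito-MPS staining, and membrane potential is judged from aggregate (red) against monomer (green) fluorescence intensity.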

[29] = qHTS assay for small molecule disruptors of the mitochondrial membrane potential - 5 hr assay (AID 651755; calls by dose curve; also: % is scaled to controls: 0 for no effect and ±100 for the full control effect; nearly all actives have a fitted effect of over 40% in size)
Procedure, shortened: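 Membrane-potential dye readout: red aggregate (540 ex/590 em) versus green monomer (490 ex/535 em) fluorescence after 30 min dye loading, following 5 hr compound exposure at 37C of overnight-plated HepG2 cells.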

[30] = qHTS assay for environmental chemicals that activate the Aryl hydrocarbon Receptor (AhR) signaling pathway (AID 651777); conditions: 1A2-DRE human hepatoma cells, luciferase, 24 h; activation: active compounds read high; also: % of control where 0% means no effect; nearly all actives have a fitted effect of over 15% in size
Procedure, shortened: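 Human hepatoma 1A2-DRE cells, stably carrying a dioxin response element and CYP1A2 promoter driving luciferase, were exposed to compounds for 24 hr at 37 C and 5% CO2. Luciferase signal was then read after 30 min One-Glo at room temperature.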

[31] = biological target: Peroxisome proliferator-activated receptor alpha (Homo sapiens) (UniProt Q07869); assay: qHTS assay for small molecule agonists of the peroxisome proliferator-activated receptor alpha (PPARalpha) signaling pathway (AID 651778); conditions: PathHunter PPARalpha complementation, chemiluminescence, 6 h; max response: active compounds read high; also: % of control where 0% means no effect
Procedure, shortened: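 Chemiluminescence from complemented enzyme reported PPARalpha activation in cells after 6 hr of compound treatment at 37 C. The detection reagent was incubated for 60 min at room temperature, and compounds were scored as agonists.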

[32] = biological target: Nuclear receptor ROR-gamma (Homo sapiens) (UniProt P51449); assay: qHTS assay for small molecule antagonists of the retinoid-related orphan receptor gamma (ROR-gamma) signaling pathway (AID 651802)
Procedure, shortened: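 Doxycycline-induced reporter activity in engineered CHO cells (TET-inducible ROR, RORE-LUC) was measured by luminescence after 16hr compound exposure at 37C.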

[33] = qHTS assay for small molecule agonists of the antioxidant response element (ARE) signaling pathway measured by Nrf2-dependant transcriptional activity - cell viability counter screen (AID 720653; active = well fitted curve in the direction sought with a large enough effect in the repeat runs; an effect the other way counts as inactive or inconclusive; also: potency is read from the fitted curve at half-maximal effect); conditions: ARE-bla HepG2 viability, CellTiter-Glo ATP luminescence, 16 h; max response: active compounds read low
Procedure, shortened: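 Cytotoxicity counter screen: intracellular ATP quantified by CellTiter-Glo luminescence in the same ARE-bla HepG2 plates, after 16 h compound exposure and a 2 h beta-lactamase substrate step.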

[34] = qHTS assay for cell viability of HEK293 cells (AID 743288); conditions: ATP luminescence (CellTiter-Glo), 18 h; max response: active compounds read low
Procedure, shortened: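 Quantitative high-throughput screen: compounds were pinned onto parental HEK293 cells (2,000 per well) after a minimum 5 h settling at 37 C, incubated 18 h at 37 C, and intracellular ATP measured by luciferase luminescence.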

[35] = qHTS assay for cell viability of the p53RE-bla HCT-116 cell line (AID 743292)
Procedure, shortened: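 CellSensor p53RE-bla HCT-116 cells, 4,000/well, preincubated 5 h at 37 C, then exposed to compounds in DMSO for 16 h at 37 C. Viability read as CellTiter-Glo luminescence (intracellular ATP) after 30 min at room temperature.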

Sequence of Glucocorticoid receptor (Homo sapiens) (P04150 whole entry, looked up): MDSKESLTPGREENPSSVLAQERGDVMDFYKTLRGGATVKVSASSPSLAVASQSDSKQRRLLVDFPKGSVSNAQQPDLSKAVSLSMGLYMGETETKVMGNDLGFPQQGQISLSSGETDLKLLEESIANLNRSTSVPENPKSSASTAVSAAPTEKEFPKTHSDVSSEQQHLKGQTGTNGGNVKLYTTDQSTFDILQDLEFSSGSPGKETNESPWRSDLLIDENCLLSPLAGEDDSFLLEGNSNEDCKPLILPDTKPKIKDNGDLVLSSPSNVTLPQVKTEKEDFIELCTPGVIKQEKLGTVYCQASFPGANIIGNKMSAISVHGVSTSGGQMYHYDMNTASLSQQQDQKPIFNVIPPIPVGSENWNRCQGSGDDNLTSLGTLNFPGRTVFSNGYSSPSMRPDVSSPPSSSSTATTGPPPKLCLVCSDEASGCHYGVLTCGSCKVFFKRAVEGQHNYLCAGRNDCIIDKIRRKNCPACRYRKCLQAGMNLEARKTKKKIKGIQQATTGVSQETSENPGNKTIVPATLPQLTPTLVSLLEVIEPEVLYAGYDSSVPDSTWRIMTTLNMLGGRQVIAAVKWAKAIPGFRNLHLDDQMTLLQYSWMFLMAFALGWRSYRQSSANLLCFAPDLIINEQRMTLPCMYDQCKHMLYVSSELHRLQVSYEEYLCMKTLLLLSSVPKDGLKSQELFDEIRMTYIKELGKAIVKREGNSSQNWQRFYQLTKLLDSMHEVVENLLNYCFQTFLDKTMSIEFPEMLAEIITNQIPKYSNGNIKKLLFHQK
Sequence of Peroxisome proliferator-activated receptor alpha (Homo sapiens) (Q07869 whole entry, looked up): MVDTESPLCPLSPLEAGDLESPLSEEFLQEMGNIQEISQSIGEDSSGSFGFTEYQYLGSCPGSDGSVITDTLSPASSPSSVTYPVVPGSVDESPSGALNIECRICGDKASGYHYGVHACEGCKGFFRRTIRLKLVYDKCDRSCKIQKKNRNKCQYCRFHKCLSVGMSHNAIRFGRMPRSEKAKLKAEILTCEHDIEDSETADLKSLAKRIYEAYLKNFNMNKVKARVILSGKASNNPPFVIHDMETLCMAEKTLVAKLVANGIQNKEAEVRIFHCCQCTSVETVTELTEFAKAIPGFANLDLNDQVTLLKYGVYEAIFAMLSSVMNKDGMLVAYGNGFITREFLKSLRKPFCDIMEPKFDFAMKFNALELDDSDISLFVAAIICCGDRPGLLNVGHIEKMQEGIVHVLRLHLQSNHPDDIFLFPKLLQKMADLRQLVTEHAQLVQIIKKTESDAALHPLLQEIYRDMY
Sequence of Nuclear receptor ROR-gamma (Homo sapiens) (P51449 whole entry, looked up): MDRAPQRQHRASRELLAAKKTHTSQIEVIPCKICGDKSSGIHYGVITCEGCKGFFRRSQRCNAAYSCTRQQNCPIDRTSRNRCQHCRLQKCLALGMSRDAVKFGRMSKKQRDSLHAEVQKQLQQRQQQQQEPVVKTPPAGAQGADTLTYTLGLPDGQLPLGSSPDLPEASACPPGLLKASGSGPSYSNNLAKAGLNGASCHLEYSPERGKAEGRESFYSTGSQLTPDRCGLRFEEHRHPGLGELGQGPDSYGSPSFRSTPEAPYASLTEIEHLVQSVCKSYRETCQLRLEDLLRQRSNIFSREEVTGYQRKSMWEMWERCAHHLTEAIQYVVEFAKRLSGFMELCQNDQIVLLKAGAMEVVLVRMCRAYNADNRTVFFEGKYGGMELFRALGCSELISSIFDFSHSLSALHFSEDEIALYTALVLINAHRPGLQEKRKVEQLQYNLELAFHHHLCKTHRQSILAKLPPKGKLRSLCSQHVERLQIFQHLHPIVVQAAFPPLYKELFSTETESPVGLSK
Sequence of Vitamin D3 receptor (Homo sapiens) (P11473 whole entry, looked up): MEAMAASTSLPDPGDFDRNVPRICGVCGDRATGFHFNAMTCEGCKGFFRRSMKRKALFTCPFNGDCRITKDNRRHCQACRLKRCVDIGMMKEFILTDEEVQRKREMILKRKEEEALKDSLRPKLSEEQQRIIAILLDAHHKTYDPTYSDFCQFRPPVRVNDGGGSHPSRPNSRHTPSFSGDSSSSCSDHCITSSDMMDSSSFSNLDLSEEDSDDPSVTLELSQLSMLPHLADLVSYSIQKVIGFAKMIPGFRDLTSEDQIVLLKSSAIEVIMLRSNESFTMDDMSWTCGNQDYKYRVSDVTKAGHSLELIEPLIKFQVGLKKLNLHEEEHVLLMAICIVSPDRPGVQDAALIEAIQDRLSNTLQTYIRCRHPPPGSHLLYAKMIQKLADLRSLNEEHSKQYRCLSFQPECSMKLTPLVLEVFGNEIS

In the case of CC(=O)Nc1ccc(C(=O)CCl)cc1, the Potency [1] is reported as 6.31 µM (active), the Potency [2] is reported as 3.98 µM (active) and the Potency [3] is reported as 6.31 µM (active). The Potency [4] was 6.31 µM (active), the Potency [5] was 5.01 µM (active) and the Potency [6] was 5.01 µM (active). The Potency [7] was 5.01 µM (active), the Potency [8] was 5.01 µM (active) and the Potency [9] was 7.94 µM (active). The Potency [10] was 10 µM (active), the Potency [11] was 7.94 µM (active) and the Potency [12] was 6.31 µM (active). For the same compound, the Potency [13] was 6.31 µM (active), the Potency [14] was 3.98 µM (active) and the Potency [15] was 7.94 µM (active). For the same compound, the Potency [16] was 7.94 µM (active), the Potency [17] was 7.94 µM (active) and the Potency [18] was 5.01 µM (active). The Potency [19] was 3.98 µM (active), the Potency [20] was 3.16 µM (active) and the Potency [21] was 7.94 µM (active). For the same compound, the Potency [22] was 25.1 µM (active), the Potency [23] was 39.8 µM (active) and the activation [24] was -4.98% and -25.5%. For the same compound, the Potency [25] was 39.8 µM (active), the Potency [26] was 25.1 µM (active) and the activation [27] was -3.62%. The Potency [28] was “inactive”, the Potency [29] was “inactive” and the activation [30] was 3.94%. The max response [31] was -5.76% and -2.53%, the Potency [32] was 9.44 µM (active) and the Potency [33] was 39.8 µM (active). For the same compound, the Potency [34] was 22.4 µM (active) and 25.1 µM (active) and the Potency [35] was “inactive”.
